Source: PubChem BioAssay (Tox21)
Calls of active or inactive are those of the source. Calls come from the whole dose curve; as a rule, active = well fitted curve in the direction sought with a large enough effect in the repeat runs; inconclusive = weak or mixed curves; inactive = flat fitted curve, though single readings scatter.

Assay: qHTS assay to test for compound auto fluorescence at 460 nm (blue) in HEK293 cells (AID 720678)
Details: blue autofluorescence 405/460 nm; series mostly up to 91.3 µM
Outline: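 Intrinsic compound fluorescence is recorded in live HEK293 cultures after overnight incubation at 37C, 5% CO2, using excitation 405 nm and emission 460 nm. Values are referenced to triamterene.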

| SMILES | outcome |
| --- | --- |
| [Cl-].[Cl-].[Hg+2] | inactive |
| CC(=O)OC(c1ccccc1)C(Cl)(Cl)Cl (stereo unspecified) | inactive |
| Cc1ncc(C[n+]2csc(CCO)c2C)c(N)n1 | inactive |
| CN1CC[C@]23c4c5ccc(O)c4O[C@H]2[C@@H](O)C=C[C@H]3[C@H]1C5 | inactive |
| CCC(C)(C)O | inactive |
| CC(C)(C)N(NC(=O)c1ccc(Cl)cc1)C(=O)c1ccccc1 | inactive |
| O=[N+]([O-])c1cc(Cl)c(Cl)cc1Cl | inactive |
| CN(C)c1ccc(N=O)cc1 | inactive |
| CC1(C)[C@H](C(=O)O[C@H](C#N)c2cccc(Oc3ccccc3)c2)[C@@H]1C=C(Br)Br | inactive |
| CCCN(CCOc1c(Cl)cc(Cl)cc1Cl)C(=O)n1ccnc1 | inactive |
| Nc1ccccc1C(=O)OCCc1ccccc1 | inactive |
| NP(N)(=O)NC(=O)c1ccc(F)cc1 | inactive |
| CN1C(=O)CN=C(c2ccccc2)c2cc([N+](=O)[O-])ccc21 | inactive |
| O=S(=O)(c1ccccc1)c1ccccc1 | inactive |
| CCNC(=O)NC(=O)/C(C#N)=N/OC | inactive |
| O=C(O)CCCOc1ccc(Cl)cc1Cl | inactive |
| C[Si](Cn1cncn1)(c1ccc(F)cc1)c1ccc(F)cc1 | inactive |
| FC(Cl)(Cl)C(F)(Cl)Cl | inactive |
| O=C(O)C(O)C(O)C(=O)O (stereo unspecified) | inactive |
| Nc1ccc2c(c1)Cc1ccccc1-2 | inactive |
| CC(Oc1cc(Cl)c(Cl)cc1Cl)C(=O)O (stereo unspecified) | inactive |
| C=C(C)C(=O)OCCCCOC(=O)C(=C)C | inactive |
| COP(=O)(OC)OC(Br)C(Cl)(Cl)Br (stereo unspecified) | inactive |
| CC[N+]1(CCOC(=O)C(O)(c2ccccc2)c2ccccc2)CCCCC1 | inactive |
| O=CC=O | inactive |
| O=P(OCC(Br)CBr)(OCC(Br)CBr)OCC(Br)CBr (stereo unspecified) | inactive |
